RGS4 inh: Inhibitors of Regulator of G Protein Signaling (RGS) 4: qHTS. Regulator of G-protein signaling 4 (Homo sapiens), P49798. Transcreener GDP fluorescence polarization, RGS4-accelerated GTP hydrolysis. Potency, µM (highest dose often 114 µM), for inactives: at the top dose activity change, negative = inhibition, most hits filed as inhibitors. actives 0.039% (n = 390,000). AID 504845, 2011; active = well fitted curve in the direction sought with a large enough effect; inconclusive = small, poorly fitted or top-dose-only effect, or another doubt; inactive = no such curve, though single readings can be large; an effect the other way counts as inactive or inconclusive; also: potency is read from the fitted curve at half-maximal effect; % is scaled to controls: 0 for no effect and ±100 for the full control effect; nearly all actives have a fitted effect of over 75% in size
Target sequence (P49798 whole entry, looked up): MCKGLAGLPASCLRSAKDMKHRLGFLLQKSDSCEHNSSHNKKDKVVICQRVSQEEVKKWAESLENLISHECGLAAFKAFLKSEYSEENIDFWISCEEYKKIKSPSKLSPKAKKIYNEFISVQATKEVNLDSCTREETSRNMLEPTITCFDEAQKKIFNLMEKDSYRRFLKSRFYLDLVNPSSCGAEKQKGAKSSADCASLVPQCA
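MLSMR compounds (23 nl, pin-transferred) preincubated 10 min at room temperature with a 500nM (2x) first reagent, then RGS4 at 900nM (2x) plus Transcreener GDP mix added; fluorescence polarization (620/688 nm) read before and after 90 min at 30 °C.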
Six1-Eya2 blk: qHTS Assay for Inhibitors of the Six1/Eya2 Interaction; actives 0.56% (n = 360,000); AlphaScreen GST-Six1/His-Eya2 binding, biochemical; stronger effect = lower value; AID 651725, 2012; activity change, % (no concentration beside the values); also: % is scaled to controls: 0 for no effect and ±100 for the full control effect
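AlphaScreen with GST-Six1 and His-Eya2 (5X mix: 250 nM and 500 nM), glutathione donor and nickel acceptor beads; buffer 50 mM Tris pH 8.0, 300 mM NaCl, 1 mM TCEP; 1 h at 37 C in the dark.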
pAkt inh: HTS Assay for Inhibitors of Akt Phophorylation: Primary Screen | AID 651550, 2012 | activity change, % for hits at 50 µM | actives 0.32% (n = 360,000) | Neuro2A IGF-stimulated pAkt S473 HTRF, 20 min; stronger effect = lower value; in the data active = activity change below about -80%; inconclusive = mostly about -51% to -80%; also: % is scaled to controls: 0 for no effect and ±100 for the full control effect
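Single-point screen (50 µM final compound) in Neuro2A cells stimulated 20 min with 6 nM IGF at 37 deg C. After lysis, Ser473-phosphorylated Akt read by HTRF (ex 330 nm, em 615/665 nm) as the 665/615 ratio.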
GRP78 ERSR act: qHTS for Inducers of the Endoplasmic Reticulum Stress Response (ERSR) in Human Glioma: qHTS. U87-MG GRP78 promoter luciferase reporter, 16 h. Potency, µM, inactives show at the top dose activation, actives largely listed as activators. actives 0.02% (n = 420,000). AID 602332, 2012; active = well fitted curve in the direction sought with a large enough effect; inconclusive = small, poorly fitted or top-dose-only effect, or another doubt; inactive = no such curve, though single readings can be large; an effect the other way counts as inactive or inconclusive; also: potency is read from the fitted curve at half-maximal effect; series mostly up to about 76 µM; % of control where 0% means no effect; nearly all actives have a fitted effect of over 35% in size
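ERSR induction read as luciferase luminescence (Bright-Glo, 10 min at room temperature) in stably transfected human U87-MG glioma cells exposed to compounds for 16 h, using GRP78 as sensor.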
CtBP-E1A blk: qHTS Assay for Inhibitors of the CtBP/E1A Interaction; CtBP / adenovirus E1A interaction (AlphaScreen); AlphaScreen GST-E1A/His-CtBP binding, 1536-well; stronger effect = lower value; actives 0.49% (n = 340,000); activity change, % (test concentration not listed); AID 651724, 2012; also: % is scaled to controls: 0 for no effect and ±100 for the full control effect
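AlphaScreen with 125 nM GST-E1A and 125 nM His-CtBP (5X stocks) in Tris pH 8.0, 300 mM NaCl, BSA, Tween 20, TCEP. Compounds preincubated 2 h at 37 deg C, then glutathione donor/nickel acceptor beads added for 1 h at 37 deg C in dark.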
An asterisk follows results filed as active; [ ] = remark or other dose. Only some compounds are listed: those with a hit (about 0.88% of all), similar ones and a draw of the others. Rule as the data show it, unless noted: active = activity change below about -65%; inconclusive = mostly about -30% to -63%; inactive = weaker than that.

Results for CCN(CC)C1CCN(C(=O)c2cnn(-c3nccc(-c4ccccc4OC)n3)c2-c2ccco2)C1 (stereo not given) ?
GRP78 ERSR act: -5%

What do the screens show for `CCOC(=O)c1[nH]c2ccc(OC)cc2c1NS(=O)(=O)c1ccc(Cl)s1`?
RGS4 inh: -8%; Six1-Eya2 blk: -6; pAkt inh: inactive; GRP78 ERSR act: -5%; CtBP-E1A blk: 11

What do the screens show for `c1cncc(OC2CCN(Cc3ccc4c(c3)CN(Cc3ccc5c(c3)OCCO5)CCO4)CC2)c1`?
GRP78 ERSR act: -4%

Results for CC(=NNC(=S)Nc1cccc(Cl)c1)c1ccccn1 ?
RGS4 inh: -22%; Six1-Eya2 blk: -91*; pAkt inh: inactive; GRP78 ERSR act: inconclusive; CtBP-E1A blk: -96*

What do the screens show for `Cn1nc(-c2cccnc2)nc2c(=O)n(C)c(=O)nc1-2`?
RGS4 inh: -19%; GRP78 ERSR act: -9%

How did COc1cccc(/C=N/NC(=O)CNC(=O)COc2ccccc2)c1O do in these assays?
RGS4 inh: 7%; Six1-Eya2 blk: -83*; pAkt inh: inactive; GRP78 ERSR act: -4%; CtBP-E1A blk: inconclusive

How did OC(c1ccc2c(c1)CN(Cc1c[nH]c3ccccc13)CCO2)c1ccccn1 (stereo not given) do in these assays?
GRP78 ERSR act: -3%

How did CCCNS(=O)(=O)c1ccc(OCC(=O)Nc2ccccc2F)cc1 do in these assays?
RGS4 inh: 17%; Six1-Eya2 blk: -1; pAkt inh: -102%*; GRP78 ERSR act: 1%; CtBP-E1A blk: 4

How did CCCS(=O)(=O)NCc1c(C)ncc2c1CCN(C(=O)/C=C/c1ccc(F)cc1F)C2 do in these assays?
GRP78 ERSR act: -4%

Results for Cn1c2ccccc2c2n[nH]c(=S)nc21 ?
RGS4 inh: -52%; Six1-Eya2 blk: -83*; pAkt inh: inactive; GRP78 ERSR act: -3%; CtBP-E1A blk: -79*

Results for Cc1cc(NC(=O)CSc2ncccn2)no1 ?
RGS4 inh: 21%; Six1-Eya2 blk: -7; pAkt inh: inactive; GRP78 ERSR act: -2%; CtBP-E1A blk: 5

What do the screens show for `O=C(CNC1C(=O)Nc2ccccc21)Sc1ccccc1` (stereo not given)?
RGS4 inh: -18%; Six1-Eya2 blk: 1; pAkt inh: -111%*; GRP78 ERSR act: 0%; CtBP-E1A blk: 4

How did Cc1ccc(NC(=O)c2ccc3c(c2)N(CC(=O)N2CCCCC2)C(=O)C(C)(C)O3)cc1 do in these assays?
RGS4 inh: -42%; Six1-Eya2 blk: -3; pAkt inh: -121%*; GRP78 ERSR act: -1%; CtBP-E1A blk: -1

How did COc1cccc(/C=N/Nc2ncnc3c2ncn3Cc2ccccc2)c1O do in these assays?
RGS4 inh: -2%; Six1-Eya2 blk: -78*; pAkt inh: inactive; GRP78 ERSR act: -1%; CtBP-E1A blk: -87*

What do the screens show for `Cc1ccccc1C1(CC(=O)N2CCCCC2c2cccnc2)CC(=O)N(C2CCCC2)C1=O` (stereo not given)?
GRP78 ERSR act: -2%

How did C[C@](N)(Cc1ccc(O)cc1)C(=O)O do in these assays?
RGS4 inh: 2%[56.9 µM]; GRP78 ERSR act: -3%

What do the screens show for `COc1ccc(NC(=O)c2cc(-c3ccc(C)cc3)on2)cc1OC`?
RGS4 inh: -18%; Six1-Eya2 blk: 9; pAkt inh: inactive; GRP78 ERSR act: -3%; CtBP-E1A blk: -2

How did CSc1nccc(-c2cc(Cl)c3c(c2)CC(CNC(=O)c2nonc2C)O3)n1 (stereo not given) do in these assays?
GRP78 ERSR act: -3%

Results for CCCc1[nH]nc2c1C(c1ccsc1)C(C#N)=C(N)O2 (stereo not given) ?
RGS4 inh: -30%; Six1-Eya2 blk: 2; pAkt inh: inactive; GRP78 ERSR act: -4%; CtBP-E1A blk: 5

How did Oc1ccccc1Nc1nc(NCc2ccccc2)c2ccccc2n1 do in these assays?
RGS4 inh: -14%; Six1-Eya2 blk: -8; pAkt inh: inactive; GRP78 ERSR act: -12%; CtBP-E1A blk: 0

What do the screens show for `COc1cccc(CCNc2ncnc3sc(C(=O)N4CCOCC4)c(C)c23)c1`?
GRP78 ERSR act: -3%

How did O=C(CCl)Nc1cc(SCC(O)CO)cc([N+](=O)[O-])c1 (stereo not given) do in these assays?
RGS4 inh: -29%; Six1-Eya2 blk: 2; pAkt inh: inactive; GRP78 ERSR act: -15%; CtBP-E1A blk: 2

What do the screens show for `C=CCOc1c(Br)cc(CNc2ccc3[nH]c(=O)[nH]c3c2)cc1OCC`?
RGS4 inh: -26%; Six1-Eya2 blk: inconclusive; pAkt inh: inactive; GRP78 ERSR act: -5%; CtBP-E1A blk: -14

How did O=C(Nc1cc(C(=O)Nc2ccccc2C(=O)O)cc(C(=O)Nc2ccccc2C(=O)O)c1)c1ccccc1 do in these assays?
RGS4 inh: -2%; Six1-Eya2 blk: -69*; pAkt inh: inactive; GRP78 ERSR act: 1%; CtBP-E1A blk: inconclusive

Results for CC(=O)c1ccc(F)c(-c2cc(C)cc3c2OC(CNC(=O)c2cccnc2)C3)c1 (stereo not given) ?
GRP78 ERSR act: -3%

Results for O=c1cc(CSc2ccc(Cl)cc2)nc(-c2ccccn2)[nH]1 ?
RGS4 inh: -35%; Six1-Eya2 blk: -93*; pAkt inh: inactive; GRP78 ERSR act: inconclusive

Results for C=C1CSc2nc(=O)c3c4c(sc3n21)CCC4 ?
RGS4 inh: 10%; Six1-Eya2 blk: inconclusive; pAkt inh: -115%*; GRP78 ERSR act: -5%; CtBP-E1A blk: inconclusive

Results for O=C(N/N=C/C(Br)=C\c1ccccc1)c1ccco1 ?
RGS4 inh: -35%; Six1-Eya2 blk: -8; pAkt inh: inactive; GRP78 ERSR act: 2%; CtBP-E1A blk: -82*

Results for COc1ccc(C(=O)NC(=S)NNC(=O)c2ccc3ccccc3n2)cc1 ?
RGS4 inh: -40%; Six1-Eya2 blk: -86*; pAkt inh: inactive; GRP78 ERSR act: -1%; CtBP-E1A blk: -82*

Results for O=[N+]([O-])c1ccc(O)c2ncccc12 ?
RGS4 inh: 3%; Six1-Eya2 blk: -91*; pAkt inh: inactive; GRP78 ERSR act: -7%; CtBP-E1A blk: -96*

How did CC(=O)NC(c1ccco1)c1ccc2cccnc2c1O (stereo not given) do in these assays?
RGS4 inh: 13%; Six1-Eya2 blk: -93*; pAkt inh: inactive; GRP78 ERSR act: -2%; CtBP-E1A blk: -97*

What do the screens show for `O=C(Nc1cccc(F)c1)c1ccc2c(c1)OCO2`?
RGS4 inh: 26%; Six1-Eya2 blk: 2; pAkt inh: inactive; GRP78 ERSR act: -7%; CtBP-E1A blk: 5

What do the screens show for `Cc1ccc(C(=O)O/N=C/c2c(Cl)n(C)c3ccccc23)cc1`?
RGS4 inh: -4%; Six1-Eya2 blk: 7; pAkt inh: -105%*; GRP78 ERSR act: -2%; CtBP-E1A blk: -6

Results for CC[C@H]1OC(=O)[C@H](C)[C@@H](O[C@H]2C[C@@](C)(OC)[C@@H](O)[C@H](C)O2)[C@H](C)[C@@H](O[C@@H]2O[C@H](C)C[C@H](N(C)C)[C@H]2O)[C@](C)(O)C[C@H](C)C(=NOCOCCOC)[C@H](C)[C@@H](O)[C@]1(C)O ?
GRP78 ERSR act: -3%

Source: PubChem
